# Reference: PubChem BioAssay (Tox21)
# “And” between values parts separate entries of the source, which are not always exact repeats. Equal entries are not always repeated. Records with an inconclusive call do not appear. Where a structure was tested more than once in an assay, its records may differ in their call. The source made the active and inactive calls. Unless noted, calls come from the whole dose curve; as a rule, active = well fitted curve in the direction sought with a large enough effect in the repeat runs; inconclusive = weak or mixed curves; inactive = no such curve, though single readings can be large; an effect the other way counts as inactive or inconclusive.
# Key:
# [1] = qHTS assay for identifying genotoxic compounds that show differential cytotoxicity against isogenic chicken DT40 cell lines with known DNA damage response pathways - wild type cell line (AID 743012); note: nearly all actives have a fitted effect of over 60% in size; note: potency is the fitted concentration of half-maximal effect
# Outline: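 Viability by ATP luminescence (CellTiter-Glo, 30 min RT) after 40 h compound treatment at 37 C/5% CO2, using 300 parental DNA repair-proficient DT40 cells per well.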
# [2] = qHTS assay for identifying genotoxic compounds that show differential cytotoxicity against isogenic chicken DT40 cell lines with known DNA damage response pathways - Rev3 mutant cell line (AID 743014); note: nearly all actives have a fitted effect of over 55% in size; note: potency is the fitted concentration of half-maximal effect
# [3] = qHTS assay for identifying genotoxic compounds that show differential cytotoxicity against isogenic chicken DT40 cell lines with known DNA damage response pathways - Rad54/Ku70 mutant cell line (AID 743015); note: nearly all actives have a fitted effect of over 60% in size; note: potency is the fitted concentration of half-maximal effect
# [4] = qHTS assay to identify small molecule antagonists of the androgen receptor (AR) signaling pathway using the MDA cell line - cell viability counter screen (AID 743041; note: nearly all actives have a fitted effect of over 45% in size; note: potency is the fitted concentration of half-maximal effect)
# Outline: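 Using the breast carcinoma line MDA-kb2 AR-luc, test chemicals were co-incubated with R1881 for 16 h; CellTiter-Fluor reagent, added at 15.5 h, provided a fluorescence measure of live cells.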
# [5] = qHTS assay to identify small molecule antagonists of the androgen receptor (AR) signaling pathway - cell viability counter screen (AID 743033; note: nearly all actives have a fitted effect of over 45% in size; note: potency is the fitted concentration of half-maximal effect)
# [6] = target: Androgen receptor (Homo sapiens) (UniProt P10275); experiment: qHTS assay to identify small molecule agonists of the androgen receptor (AR) signaling pathway using the MDA cell line (AID 743040; note: nearly all actives have a fitted effect of over 20% in size; note: potency is the fitted concentration of half-maximal effect)
# Sequence of Androgen receptor (Homo sapiens) (P10275 whole entry, looked up): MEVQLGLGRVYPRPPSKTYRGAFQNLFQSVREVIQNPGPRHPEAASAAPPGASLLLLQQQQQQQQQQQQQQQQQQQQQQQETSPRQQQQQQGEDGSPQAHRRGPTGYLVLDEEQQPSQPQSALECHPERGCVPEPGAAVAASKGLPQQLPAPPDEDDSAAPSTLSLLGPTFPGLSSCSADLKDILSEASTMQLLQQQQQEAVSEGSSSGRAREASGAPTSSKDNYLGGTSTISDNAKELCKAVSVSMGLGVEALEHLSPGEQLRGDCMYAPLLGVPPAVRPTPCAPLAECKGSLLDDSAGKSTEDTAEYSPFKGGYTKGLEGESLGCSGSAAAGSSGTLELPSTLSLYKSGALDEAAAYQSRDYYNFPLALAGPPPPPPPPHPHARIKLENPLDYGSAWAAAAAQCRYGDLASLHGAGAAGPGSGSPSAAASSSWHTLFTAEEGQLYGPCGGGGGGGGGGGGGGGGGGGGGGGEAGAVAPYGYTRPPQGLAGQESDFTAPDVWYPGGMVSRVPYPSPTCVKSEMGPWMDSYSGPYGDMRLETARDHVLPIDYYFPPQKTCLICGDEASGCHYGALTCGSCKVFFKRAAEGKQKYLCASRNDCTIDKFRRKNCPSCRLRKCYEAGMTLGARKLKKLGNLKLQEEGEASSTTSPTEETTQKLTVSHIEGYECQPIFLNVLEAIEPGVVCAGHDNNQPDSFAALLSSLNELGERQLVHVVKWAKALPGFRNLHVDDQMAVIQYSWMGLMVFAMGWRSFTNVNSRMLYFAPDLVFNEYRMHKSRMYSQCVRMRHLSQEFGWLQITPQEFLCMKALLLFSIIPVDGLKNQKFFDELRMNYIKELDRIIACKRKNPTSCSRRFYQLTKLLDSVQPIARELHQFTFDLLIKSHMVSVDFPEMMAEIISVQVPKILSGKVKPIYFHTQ
# Outline: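 Stable MMTV-luciferase reporter in MDA-kb2 cells; note the promoter carries GR as well as AR response elements. 16 h compound treatment, 37C, 0% CO2; ONE-Glo luminescence endpoint.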
# [7] = target: Androgen receptor (Homo sapiens) (UniProt P10275); experiment: qHTS assay to identify small molecule antagonists of the androgen receptor (AR) signaling pathway using the MDA cell line (AID 743042; note: nearly all actives have a fitted effect of over 55% in size; note: potency is the fitted concentration of half-maximal effect)
# Outline: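 Antagonist mode: compounds plus R1881 agonist added to MDA-kb2 AR-luc cells, incubated 16 h at 37C. Luciferase reporter luminescence quantified, with multiplexed CellTiter-Fluor readout for cell viability.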
# [8] = target: Androgen receptor (Homo sapiens) (UniProt P10275); experiment: qHTS assay to identify small molecule antagonists of the androgen receptor (AR) signaling pathway (AID 743035; active = well fitted inhibition curve with a large enough effect in the signal ratio in the repeat runs, not every such curve was filed as active; the % refers to the signal ratio; note: potency is the fitted concentration of half-maximal effect)
# Outline: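 Antagonist mode: AR-bla HEK293 cells co-treated with test compounds and agonist R1881 for 16 h at 37C, 5% CO2. Beta-lactamase activity read as FRET fluorescence after 2 h room-temperature substrate loading.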
# [9] = target: Androgen receptor (Homo sapiens) (UniProt P10275); experiment: qHTS assay to identify small molecule agonists of the androgen receptor (AR) signaling pathway (AID 743036; active = well fitted activation curve with a large enough effect in the signal ratio in the repeat runs, with a control signal flat, not every such curve was filed as active; the % refers to the signal ratio)
# Outline: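 Activation was read as beta-lactamase FRET signal from LiveBLAzer B/G substrate, added for 2 h at room temperature. Before that, GeneBLAzer AR-UAS-bla GripTite (HEK293) cells had 16 h compound exposure at 37C.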
Compound,Potency [1],Potency [2],Potency [3],Potency [4],Potency [5],Potency [6],Potency [7],Potency [8],Potency [9]
C/C=C1/C(=O)C[C@H]2[C@@H]3CCC4=CC(=O)CC[C@]4(C)[C@H]3CC[C@]12C,21.6 µM (active),13.6 µM (active),19.3 µM (active),inactive,,,,,
Nc1ccc2c3c(cccc13)-c1ccccc1-2,61.8 µM (active),27.6 µM (active),55 µM (active),,inactive,inactive,inactive,,
CCN(CC)CCNC(=O)c1c(C)[nH]c(/C=C2\C(=O)Nc3ccc(F)cc32)c1C,5.96 µM (active),9.44 µM (active),,inactive,inactive,,,,
CCCCc1oc2ccc(NS(C)(=O)=O)cc2c1C(=O)c1ccc(OCCCN(CCCC)CCCC)cc1,9.44 µM (active),13.3 µM (active),18.8 µM (active),,21.3 µM (active),,,,
CCCCN(CCCC)c1ccc(C(=O)c2ccccc2C(=O)O)c(O)c1,,,,inactive,inactive,inactive,,39.3 µM (active),
Oc1ccc(N=Nc2ccccc2)cc1,,61.9 µM (active),,,,inactive,inactive,,
CN(C)C(=O)C1(N2CCCCC2)CCN(CC[C@@]2(c3ccc(Cl)c(Cl)c3)CN(C(=O)c3ccccc3)CCO2)CC1,7.19 µM (active),8.07 µM (active),5.71 µM (active),50.9 µM (active),16.2 µM (active),inactive,28.6 µM (active),,
O=C(Nc1cccc(C(F)(F)F)c1)c1cc(Br)cc(Br)c1O,5.31 µM (active) and 6.11 µM (active),5.96 µM (active) and 7.7 µM (active),6.68 µM (active) and 4.86 µM (active),11.9 µM (active) and 10.9 µM (active),,,,,
CCCCCCCCn1sc(Cl)c(Cl)c1=O,0.433 µM (active),,0.686 µM (active),inactive,,,,,
CCCCCCOC(=O)c1ccc(O)cc1,21.7 µM (active) and inactive,48.6 µM (active),,inactive,inactive,inactive,inactive,,inactive
CCCCC(CC)COC(=O)c1ccccc1C(=O)O (stereo unspecified),,,,,inactive,,,,
CC[C@H](c1ccc(O)cc1)[C@@H](CC)c1ccc(O)cc1,12.2 µM (active),10.1 µM (active) and 13.7 µM (active),19.3 µM (active),inactive,,inactive,inactive and 54.5 µM (active),8.11 µM (active) and 21.9 µM (active),inactive
O=c1[nH]sc2ccccc12,0.433 µM (active),,0.686 µM (active),,24.5 µM (active),,,,
c1cc(C(c2ccc(OCC3CO3)cc2)c2ccc(OCC3CO3)cc2)ccc1OCC1CO1 (stereo unspecified),24.3 µM (active),0.969 µM (active),13.7 µM (active),inactive,,inactive,,,
CCCCC(CC)COP(=O)(O)OCC(CC)CCCC (stereo unspecified),,inactive,,inactive,,,,,
CSc1ccc2c(c1)C(N1CCN(C)CC1)Cc1ccccc1S2 (stereo unspecified),5.96 µM (active),6.68 µM (active),9.44 µM (active),inactive,,,,,
OCc1c[nH]c2ccccc12,30.6 µM (active),51.4 µM (active),64.8 µM (active),,,inactive,,,
CC(C)(C)NC(=O)[C@@H]1C[C@@H]2CCCC[C@@H]2CN1C[C@@H](O)[C@H](Cc1ccccc1)NC(=O)[C@H](CC(N)=O)NC(=O)c1ccc2ccccc2n1,26.6 µM (active),13.3 µM (active),16.8 µM (active) and 55.2 µM (active),,49.6 µM (active),,,,
CCCCCCCCS(=O)C(C)Cc1ccc2c(c1)OCO2 (stereo unspecified),,69.9 µM (active),69.9 µM (active),,,inactive,,,inactive

Compound,Potency [1],Potency [2],Potency [3],Potency [4],Potency [5],Potency [6],Potency [7],Potency [8],Potency [9]
CSc1ccc(/C=C2/C(C)=C(CC(=O)O)c3cc(F)ccc32)cc1,inactive,inactive,inactive,inactive,,inactive,inactive,inactive,
O=C(Nc1cccc([N+](=O)[O-])c1)c1cc2ccccc2cc1O,2.17 µM (active),,2.17 µM (active),10.9 µM (active),,inactive,6.86 µM (active),,inactive
CCCC(=O)OC[C@@H](OC(=O)CCC)[C@@H](OC(=O)CCC)[C@H](Cn1c2nc(=O)[nH]c(=O)c-2nc2cc(C)c(C)cc21)OC(=O)CCC,11.9 µM (active),13.3 µM (active),10.6 µM (active),,inactive,5.31 µM (active),23.7 µM (active),inactive,
[Cl][Au]([Cl])[Cl],13.7 µM (active),12.2 µM (active),13.7 µM (active),48.6 µM (active),21.9 µM (active),,,,
CCOC(=O)c1nc(C(Cl)(Cl)Cl)n(-c2ccc(Cl)cc2Cl)n1,48.6 µM (active),34.4 µM (active),,inactive,49 µM (active),inactive,68.6 µM (active),,
C=C(C)C(=O)OCC(O)COc1ccc(C(C)(C)c2ccc(OCC(O)COC(=O)C(=C)C)cc2)cc1 (stereo unspecified),5.45 µM (active),,6.86 µM (active),21.7 µM (active),24.5 µM (active),,,,
CCc1cc(Cc2cc(CC)c(N)c(CC)c2)cc(CC)c1N,61.1 µM (active),61.1 µM (active),54.5 µM (active),inactive,,,,,
CCCCCCCCCOC(=O)c1ccc(O)cc1,,19.1 µM (active),,,,inactive,,24.2 µM (active),
CC(C)OC(=O)c1cc2c(OCC(O)CNC(C)(C)C)cccc2[nH]1 (stereo unspecified),23.7 µM (active),,26.6 µM (active),inactive,,inactive,inactive,inactive,
N=C1C=CC(=C(c2ccc(N)cc2)c2ccc(N)cc2)C=C1,9.69 µM (active),6.86 µM (active),7.7 µM (active),15.4 µM (active),15.5 µM (active),inactive,2.43 µM (active),2.19 µM (active),
CC(C)(C)c1ccc(C(=O)CCCN2CCC(OC(c3ccccc3)c3ccccc3)CC2)cc1,4.22 µM (active),,5.96 µM (active),inactive,inactive,,,,
Oc1c(Cl)cc(Cl)c2cccnc12,3.76 µM (active),3.76 µM (active),,11.1 µM (active),inactive,,,,
O=C1C=CC(=O)N1c1ccc(Cc2ccc(N3C(=O)C=CC3=O)cc2)cc1,0.969 µM (active),1.22 µM (active),,54.5 µM (active),17.4 µM (active),,,,
CCCCCCC[N+](CC)(CC)CCCCc1ccc(Cl)cc1,1.01 µM (active),1.43 µM (active),1.27 µM (active),,inactive,,,,
Cc1cc(O)c(Cl)c(C)c1Cl,24.3 µM (active),24.3 µM (active),17.2 µM (active),,27.5 µM (active),inactive,54.5 µM (active),,
Oc1cccc(-c2c3nc(c(-c4cccc(O)c4)c4ccc([nH]4)c(-c4cccc(O)c4)c4nc(c(-c5cccc(O)c5)c5ccc2[nH]5)CC4)C=C3)c1,29.8 µM (active),29.8 µM (active),26.6 µM (active),23.7 µM (active),inactive and 23.9 µM (active),inactive,inactive,,
COc1ccc(-c2ccc3cc(C(=O)O)ccc3c2)cc1C12CC3CC(CC(C3)C1)C2,inactive,,inactive,inactive,inactive,,,,
O=C(O)c1c(Cl)cccc1Cl,inactive,inactive,inactive,inactive,inactive,,,,
CC1(C)CCC(C)(C)c2cc(C(=O)Nc3ccc(C(=O)O)cc3)ccc21,24.3 µM (active),19.3 µM (active),21.7 µM (active),,,inactive,,49 µM (active),inactive
